Experimental findings from PubChem BioAssay (NCI) are described below.

This is part of a sample that, as a whole, favours compounds with a hit. Of some 83,000 tested, about 20% had one in any assay.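 Compound tested at a single concentration for 48 hours in 96-well plates; a percent growth value below 10 was scored as active.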 A number with no mark means an inactive call. Calls of active or inactive are those of the source.

This assay concerns M14 melanoma. Nature of the assay: NCI-60 one-dose screen, 48 h (100 = growth as untreated, 0 = no growth, -100 = all killed). To be noted: 10 µM unless noted. Here is the method: Growth inhibition of the M14 human tumor cell line is measured as a screen for anti-cancer activity. Cells are grown in 96 well plates and exposed to the test compound for 48 hours. Compounds are tested at a single concentration, which is 10^-5 M for most compounds. The reported endpoint is percent growth (GI% or GIPRCNT), where numbers from 0 - 100% represent growth inhibition, and numbers from -100% - 0 represent cell death. For example, a value of 40 represents 60% growth inhibition. A value of 0 means no net growth occurred over the course of the experiment. A value of -40 indicates 40% of cells at the beginning of the experiment died by the end of the experiment. A value of -100 means all cells are dead at the end of the experiment.
NCI-60 Human Tumor Cell Lines Screen was performed using the standard one-dose NCI protocol, which is described in more detail at https://dtp.cancer.gov/discovery_development/nci-60/default.htm.
Compounds with GIPRCNT values below 10 were considered active. Activity score was based on GIPRCNT using the following formula: […]
Score is 0 for GIPRCNT values of 100 or above, 50 for GIPRCNT values of 0, and 100 for GIPRCNT values of -100.
On to `CNC(C)[C@H]1CCC2C3CC=C4C(=O)[C@@H](NC(=O)C=C(C)C)CC[C@]4(C)C3CC[C@@]21C` (stereo not given in full), for which the growth was -53.7% (active).

Take `CCN1CCN(CC(=O)Nc2nc3ccc(NCc4ccc(F)cc4)cc3s2)CC1`: the growth was 91.4%.

In the case of `CC(C)(C)n1cc(-c2ccnc(NCCCNS(=O)(=O)c3ccc(C(F)(F)F)cc3)c2)c(-c2cccc(F)c2)n1`, the growth was 81.2%.

`Cc1ccc(C(=O)c2ccc(CC(=O)NN3C(=O)c4ccccc4C3=O)n2C)cc1`: the growth was 104%.

As to `Oc1ccc(/C=C/c2ccc(O)cc2)cc1`, the growth is 65%.

With `COc1ccc(/C=C/c2c(C(=O)/C=C/c3ccccc3)c(C)nc3ccccc23)cc1`, the growth was 15.3%.

As to `O=C(Nc1ncccc1OCc1ccccc1)NC1CCCCCC1`, the growth was 95.3%.

Turning to `O=C(NCc1cccc(CNC(=O)Nc2nc3ccccc3[nH]2)c1)Nc1nc2ccccc2[nH]1`, the growth was -77.4% (active).

For the compound `CCNc1ccc(-c2nc3ccccc3n3cccc23)cc1`, the growth was 77.9%.

Regarding `CCCCCCCCCCCCCCCCCC1=NC(C)(C)CN1CC(C)O` (stereo not given), the growth is 36.6%.

With `CC1=C(C(=O)Nc2ccccc2)C(c2ccc3c(c2)OCO3)NC(=S)N1` (stereo not given), the growth is 93%.

`CCN1C(=O)N(CC)C2C1NN=c1s/c(=C3\C(=O)N(CC(C)C)c4ccccc43)c(=O)n12` (stereo not given): the growth was 18.8%.

Turning to `Cc1c(CN)cc(-c2ccc(Cl)cc2)n1-c1ccccc1`, the growth was 82.8%.

`COc1ccc(-c2nn(-c3ccccc3)cc2/C=C/C(=O)NNC(=O)Nc2ccc(C)cc2)cc1`: the growth is 94.1%.

On to `CCOC(=O)c1ccccc1-c1c2ccc(=[N+](C)C)cc-2oc2cc(N(C)C)ccc12`, for which the growth was 13.5%.

On to `COc1ccc(/C=C/C(c2cc(OC)c(OC)c(OC)c2)n2ccnc2)cc1O` (stereo not given), for which the growth was 18.6%.

Regarding `COc1cc(/C=C/C(=O)c2ccc(-n3cc(CN4CCN(c5cc6c(cc5F)c(=O)c(C(=O)O)cn6C5CC5)CC4)nn3)cc2)ccc1O`, the growth was 79%.

As to `O=C(Nc1cnc(Nc2ccc(N3CCOCC3)nc2)nc1Oc1ccc(C(F)(F)F)cc1)c1ccncc1`, the growth is 99%.

Consider `CCCn1nc(C(=O)N(C)Cc2ccccc2)c2c1CCC(N1CCc3ccccc31)C2` (stereo not given), for which the growth is 99%.

`CNC(=O)c1ccccc1Nc1nc(Nc2cc(OC)c(OC)c(OC)c2)ncc1Br`: the growth was -52.9% (active).

`O=C(Nc1ccc(Cl)cc1)Oc1c(Cl)c(Cl)c(Cl)c(Cl)c1Cl`: the growth was 96.8%.

Turning to `NS(=O)(=O)c1ccc(C(=O)NN2C(=O)c3c(Br)c(Br)c(Br)c(Br)c3C2=O)cc1`, the growth is 98.9%.

Turning to `O=C(O)[C@@H](Cc1ccc2ccccc2c1)NC(=O)n1c2ccccc2c2ccccc21`, the growth is 4.26% (active).

In the case of `CC1=CC(c2ccco2)=C2C(N)=NNC2N1` (stereo not given), the growth was 104%.

For `CC1(C)CC[C@]23CC[C@]4(C)[C@H](CC[C@@H]5[C@@]6(C)C/C(=C/c7ccncc7)C(=O)C(C)(C)[C@@H]6CC[C@]54C)[C@H]2[C@H]1OC3`, the growth is 96.6%.

On to `CCO/C=N/C1=C(C#N)C(c2ccc(F)cc2)c2sc3c(F)cccc3c2O1` (stereo not given), for which the growth was 29.8%.

With `O=C(CCl)NNc1nccc(Nc2ccc(S(=O)(=O)Nc3ccncc3)cc2)n1`, the growth was 45.2%.

Consider `COc1cnc2c(c1)C(=O)c1c-2n(CCCCl)c(=O)c2ccncc12`, for which the growth is 67.5%.

In the case of `COc1ccc2c(c1)c(/C(O)=C1\COC(=O)C1=O)cn2Cc1ccc(F)cc1`, the growth was 116%.

On to `Cc1ccc(S(=O)(=O)OCCCOS(=O)(=O)c2ccc(C)cc2)cc1`, for which the growth was 98%.

For the compound `O=C(NNC(=O)c1nc2cc(F)ccc2n2cccc12)c1cnccn1`, the growth is 23.4%.

Take `CCCCNC(=O)Oc1ccc(/C(=C(/C)Cc2ccc(OC)cc2)c2ccc(OCCN3CCCCC3)cc2)cc1`: the growth is 31%.

Consider `Cc1ncc(C(=O)Nc2ccc(CN3CCN(C)CC3)c(C(F)(F)F)c2)cc1C#Cc1cnc(N)c2ncccc12`, for which the growth is -79.9% (active).

As for `C=C(C)[C@@H]1CC[C@]2(C)[C@H](CC=C3[C@@H]4CC(C)(C)CC[C@]4(CO)CC[C@]32C)[C@@]1(C)CCCN`, the growth was -65.5% (active).

For `CCOC(=O)C(=Cc1ccc(-c2ccccc2)cc1)C(=O)OCC`, the growth was 42.5%.

As to `CC(C)(C)n1cc(-c2ccnc(NCCNS(=O)(=O)c3ccc(O)cc3)c2)c(-c2cccc(O)c2)n1`, the growth was 110%.

Turning to `O=C(O)COc1ccc(Cl)c(Cl)c1`, the growth is 112%.

For the compound `Cc1nnc(-c2ccc3c(c2)nc(/C=C/c2ccccc2)n3C2CCCCC2)o1`, the growth was 73.7%.

On to `CCCCNC(=O)c1cc([N+](=O)[O-])cc(C2CCCCC2)c1O`, for which the growth was 44.4%.

Consider `COc1cccc(Nc2ncnc3cc(NC(=O)CCl)ccc23)c1`, for which the growth was -78.4% (active).
